Tests used:
Test in all cases: DAPPL (digital affinity profiling via proximity ligation, sequencing); 10 mM Tris-HCl pH 7.5, 50 mM NaCl, 1 mM DTT, 4% glycerol, room temperature, 30 min; GST-TFs on glutathione beads, 16-mer random dsDNA library, 0.1% formaldehyde crosslink after washing; high values mean tight binding
FLI1 = biological target: T1, FLI1 (Homo sapiens, UniProt Q01543 1-452); conditions: protein: recombinant; tags: N-terminal GST; dsDNA, one strand shown
T1 sequence: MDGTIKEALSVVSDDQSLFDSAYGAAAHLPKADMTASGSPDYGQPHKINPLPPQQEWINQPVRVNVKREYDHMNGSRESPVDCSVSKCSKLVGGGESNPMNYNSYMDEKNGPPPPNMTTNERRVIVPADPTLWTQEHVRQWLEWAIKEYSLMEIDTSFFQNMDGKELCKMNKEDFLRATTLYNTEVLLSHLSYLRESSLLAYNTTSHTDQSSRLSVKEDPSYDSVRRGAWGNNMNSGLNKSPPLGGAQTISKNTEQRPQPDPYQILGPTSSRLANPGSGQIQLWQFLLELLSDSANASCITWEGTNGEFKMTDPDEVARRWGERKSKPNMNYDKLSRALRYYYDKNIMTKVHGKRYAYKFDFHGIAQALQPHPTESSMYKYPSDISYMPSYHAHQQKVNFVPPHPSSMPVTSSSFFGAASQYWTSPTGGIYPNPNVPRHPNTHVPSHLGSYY
Summary of the method: (§1)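 GST fusions of human transcription factors were expressed in yeast and captured with glutathione beads. Once given DNA barcodes and pooled alongside a tag-only sample, they were incubated for 30 min at room temperature with 200 nmole of a random double-stranded 16-mer DNA library in Tris/NaCl/DTT/glycerol buffer, then washed, crosslinked (0.1% formaldehyde), proximity-ligated, PCR-amplified and sequenced on an Illumina NextSeq500. The binding signal of each hexamer is its read frequency for a factor divided by its frequency for the tag-only sample.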

ELK1 = biological target: T2, ELK1 (Homo sapiens, UniProt P19419 1-428); conditions: protein: recombinant; tags: N-terminal GST; dsDNA, one strand shown
T2 sequence: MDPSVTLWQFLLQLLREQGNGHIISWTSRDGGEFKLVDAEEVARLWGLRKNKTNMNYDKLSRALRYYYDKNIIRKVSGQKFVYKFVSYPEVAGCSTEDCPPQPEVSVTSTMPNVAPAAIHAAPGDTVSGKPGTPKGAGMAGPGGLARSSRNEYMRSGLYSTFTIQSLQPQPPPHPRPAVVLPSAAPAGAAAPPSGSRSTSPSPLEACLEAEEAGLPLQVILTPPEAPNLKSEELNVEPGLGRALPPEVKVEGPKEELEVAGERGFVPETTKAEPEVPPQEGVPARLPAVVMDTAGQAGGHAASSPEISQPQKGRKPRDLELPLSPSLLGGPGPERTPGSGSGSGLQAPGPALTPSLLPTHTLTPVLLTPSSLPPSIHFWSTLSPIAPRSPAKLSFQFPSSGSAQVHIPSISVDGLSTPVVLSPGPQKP
Summary of the method: as §1

GABPA = biological target: T3, GABPA (Homo sapiens, UniProt Q06546 1-454); conditions: protein: recombinant; tags: N-terminal GST; dsDNA, one strand shown
T3 sequence: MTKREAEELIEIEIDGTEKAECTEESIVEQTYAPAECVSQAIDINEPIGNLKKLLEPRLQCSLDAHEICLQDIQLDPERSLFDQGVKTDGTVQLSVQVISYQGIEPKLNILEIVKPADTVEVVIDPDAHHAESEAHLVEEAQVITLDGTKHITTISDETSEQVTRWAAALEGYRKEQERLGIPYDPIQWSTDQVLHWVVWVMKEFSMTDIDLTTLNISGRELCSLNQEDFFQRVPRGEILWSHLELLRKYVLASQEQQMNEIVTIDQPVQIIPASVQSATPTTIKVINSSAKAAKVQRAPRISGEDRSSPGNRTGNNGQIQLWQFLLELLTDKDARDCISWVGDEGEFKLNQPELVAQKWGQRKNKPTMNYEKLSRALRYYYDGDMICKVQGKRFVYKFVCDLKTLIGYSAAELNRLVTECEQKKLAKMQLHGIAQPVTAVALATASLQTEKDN
Summary of the method: as §1

ERG = biological target: T4, ERG (Homo sapiens, UniProt P11308 1-479); conditions: protein: recombinant; tags: N-terminal GST; dsDNA, one strand shown
T4 sequence: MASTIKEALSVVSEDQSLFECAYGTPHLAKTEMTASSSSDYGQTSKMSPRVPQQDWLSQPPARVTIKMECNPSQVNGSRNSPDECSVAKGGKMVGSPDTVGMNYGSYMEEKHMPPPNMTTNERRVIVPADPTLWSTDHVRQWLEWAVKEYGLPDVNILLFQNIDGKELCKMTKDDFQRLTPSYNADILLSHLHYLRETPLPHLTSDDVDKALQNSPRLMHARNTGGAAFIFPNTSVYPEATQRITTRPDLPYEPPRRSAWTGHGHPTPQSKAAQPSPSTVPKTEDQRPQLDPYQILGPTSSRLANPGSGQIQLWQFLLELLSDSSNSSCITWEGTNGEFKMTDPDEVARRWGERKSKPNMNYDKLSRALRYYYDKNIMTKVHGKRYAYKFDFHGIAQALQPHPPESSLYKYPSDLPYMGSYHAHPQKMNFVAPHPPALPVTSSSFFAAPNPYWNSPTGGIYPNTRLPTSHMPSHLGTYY
Summary of the method: as §1

ELF1 = ELF1 (Homo sapiens, UniProt P32519 1-619); conditions: protein: recombinant; tags: N-terminal GST; dsDNA, one strand shown
Chain of ELF1 (P32519 whole entry): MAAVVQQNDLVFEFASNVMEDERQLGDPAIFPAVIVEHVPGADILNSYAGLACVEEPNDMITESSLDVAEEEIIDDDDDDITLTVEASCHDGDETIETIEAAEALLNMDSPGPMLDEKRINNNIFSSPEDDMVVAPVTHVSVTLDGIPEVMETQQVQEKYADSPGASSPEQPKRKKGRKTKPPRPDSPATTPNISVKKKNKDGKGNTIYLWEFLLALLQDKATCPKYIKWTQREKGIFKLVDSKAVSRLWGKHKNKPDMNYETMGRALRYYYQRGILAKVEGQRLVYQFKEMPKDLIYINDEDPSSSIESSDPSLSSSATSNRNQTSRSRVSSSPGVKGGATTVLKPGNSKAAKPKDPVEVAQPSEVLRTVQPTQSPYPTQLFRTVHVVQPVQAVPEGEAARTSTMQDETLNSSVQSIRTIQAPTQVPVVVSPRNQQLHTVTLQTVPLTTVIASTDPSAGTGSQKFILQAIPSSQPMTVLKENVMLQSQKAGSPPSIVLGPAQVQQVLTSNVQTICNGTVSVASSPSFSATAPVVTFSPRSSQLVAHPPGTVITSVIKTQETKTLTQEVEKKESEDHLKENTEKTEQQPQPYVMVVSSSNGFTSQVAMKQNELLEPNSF
Summary of the method: as §1

EHF = biological target: T5, EHF (Homo sapiens, UniProt Q9NZC4 1-300); conditions: protein: recombinant; tags: N-terminal GST; dsDNA, one strand shown
T5 sequence: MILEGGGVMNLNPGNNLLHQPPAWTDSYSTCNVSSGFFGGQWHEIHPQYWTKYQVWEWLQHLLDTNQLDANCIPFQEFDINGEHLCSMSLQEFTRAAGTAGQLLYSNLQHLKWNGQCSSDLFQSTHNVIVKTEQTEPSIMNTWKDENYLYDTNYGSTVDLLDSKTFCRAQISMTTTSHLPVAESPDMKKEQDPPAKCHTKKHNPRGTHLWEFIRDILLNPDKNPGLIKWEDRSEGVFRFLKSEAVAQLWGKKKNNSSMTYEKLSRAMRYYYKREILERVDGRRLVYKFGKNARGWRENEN
Summary of the method: as §1

SPI1 = SPI1 (Homo sapiens, UniProt P17947 1-270); conditions: protein: recombinant; tags: N-terminal GST; dsDNA, one strand shown
Summary of the method: as §1

SPIB = SPIB (Homo sapiens, UniProt Q01892 1-262); conditions: protein: recombinant; tags: N-terminal GST; dsDNA, one strand shown
Chain of SPIB (Q01892 whole entry): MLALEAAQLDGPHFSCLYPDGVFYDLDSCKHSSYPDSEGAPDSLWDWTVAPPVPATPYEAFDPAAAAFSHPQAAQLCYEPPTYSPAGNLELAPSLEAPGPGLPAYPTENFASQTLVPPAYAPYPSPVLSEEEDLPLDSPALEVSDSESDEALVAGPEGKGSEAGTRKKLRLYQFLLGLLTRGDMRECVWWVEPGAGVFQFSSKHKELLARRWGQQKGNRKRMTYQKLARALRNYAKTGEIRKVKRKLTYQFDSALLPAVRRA
Summary of the method: as §1

ELK3 = biological target: T6, ELK3 (Homo sapiens, UniProt P41970 1-407); conditions: protein: recombinant; tags: N-terminal GST; dsDNA, one strand shown
T6 sequence: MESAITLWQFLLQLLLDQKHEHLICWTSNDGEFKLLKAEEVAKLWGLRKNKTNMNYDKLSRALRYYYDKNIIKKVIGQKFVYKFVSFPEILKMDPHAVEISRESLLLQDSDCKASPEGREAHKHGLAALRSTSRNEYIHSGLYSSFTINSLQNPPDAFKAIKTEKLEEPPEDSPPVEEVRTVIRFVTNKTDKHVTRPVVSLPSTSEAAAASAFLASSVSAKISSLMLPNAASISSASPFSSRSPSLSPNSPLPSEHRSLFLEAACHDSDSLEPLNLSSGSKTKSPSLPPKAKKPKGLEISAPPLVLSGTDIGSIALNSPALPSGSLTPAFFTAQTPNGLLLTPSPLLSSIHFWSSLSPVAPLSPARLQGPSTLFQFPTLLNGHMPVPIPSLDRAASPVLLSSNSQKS
Summary of the method: as §1

FEV = biological target: T7, FEV (Homo sapiens, UniProt Q99581 1-238); conditions: protein: recombinant; tags: N-terminal GST; dsDNA, one strand shown
T7 sequence: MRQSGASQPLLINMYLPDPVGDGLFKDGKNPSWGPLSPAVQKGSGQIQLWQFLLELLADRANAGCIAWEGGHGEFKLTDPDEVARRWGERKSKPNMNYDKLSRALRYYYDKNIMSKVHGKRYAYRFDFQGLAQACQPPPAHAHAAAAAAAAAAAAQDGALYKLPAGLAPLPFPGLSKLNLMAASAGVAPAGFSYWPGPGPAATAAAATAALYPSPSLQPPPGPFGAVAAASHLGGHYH
Summary of the method: as §1

ETV5 = ETV5 (Homo sapiens, UniProt P41161 1-510); conditions: protein: recombinant; tags: N-terminal GST; dsDNA, one strand shown
Chain of ETV5 (P41161 whole entry): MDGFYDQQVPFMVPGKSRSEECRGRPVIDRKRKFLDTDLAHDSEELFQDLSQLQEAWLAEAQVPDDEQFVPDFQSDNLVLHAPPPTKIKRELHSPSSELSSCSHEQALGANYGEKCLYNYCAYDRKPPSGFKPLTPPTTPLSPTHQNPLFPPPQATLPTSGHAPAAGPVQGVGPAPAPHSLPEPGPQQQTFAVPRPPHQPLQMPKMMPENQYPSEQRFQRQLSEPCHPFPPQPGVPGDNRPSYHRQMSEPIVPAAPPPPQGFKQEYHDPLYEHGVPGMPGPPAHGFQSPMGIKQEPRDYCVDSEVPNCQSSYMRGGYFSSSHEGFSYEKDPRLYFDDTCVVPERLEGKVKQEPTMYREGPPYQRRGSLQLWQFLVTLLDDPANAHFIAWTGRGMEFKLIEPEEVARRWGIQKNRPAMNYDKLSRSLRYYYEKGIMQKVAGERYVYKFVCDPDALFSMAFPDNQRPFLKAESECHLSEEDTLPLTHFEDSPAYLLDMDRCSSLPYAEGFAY
Summary of the method: as §1

HSF1 = HSF1 (Homo sapiens, UniProt Q00613 1-529); conditions: protein: recombinant; tags: N-terminal GST; chain copies: 3; dsDNA, one strand shown
Chain of HSF1 (Q00613 whole entry): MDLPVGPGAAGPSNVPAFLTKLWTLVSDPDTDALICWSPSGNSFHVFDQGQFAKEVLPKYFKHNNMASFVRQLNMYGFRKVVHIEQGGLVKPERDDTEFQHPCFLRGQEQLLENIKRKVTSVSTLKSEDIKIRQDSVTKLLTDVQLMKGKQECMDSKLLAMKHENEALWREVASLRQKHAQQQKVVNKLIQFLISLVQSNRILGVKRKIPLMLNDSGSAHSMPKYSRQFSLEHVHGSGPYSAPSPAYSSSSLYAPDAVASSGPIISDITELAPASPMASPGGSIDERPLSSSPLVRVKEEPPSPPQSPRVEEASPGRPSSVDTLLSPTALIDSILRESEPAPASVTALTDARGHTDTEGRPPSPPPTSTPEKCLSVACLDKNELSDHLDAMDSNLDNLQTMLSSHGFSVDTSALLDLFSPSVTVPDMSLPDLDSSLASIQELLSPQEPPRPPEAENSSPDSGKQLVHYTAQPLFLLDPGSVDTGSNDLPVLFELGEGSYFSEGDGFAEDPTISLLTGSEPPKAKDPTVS
Summary of the method: as §1

SPIC = biological target: T8, SPIC (Homo sapiens, UniProt Q8N5J4 1-248); conditions: protein: recombinant; tags: N-terminal GST; dsDNA, one strand shown
T8 sequence: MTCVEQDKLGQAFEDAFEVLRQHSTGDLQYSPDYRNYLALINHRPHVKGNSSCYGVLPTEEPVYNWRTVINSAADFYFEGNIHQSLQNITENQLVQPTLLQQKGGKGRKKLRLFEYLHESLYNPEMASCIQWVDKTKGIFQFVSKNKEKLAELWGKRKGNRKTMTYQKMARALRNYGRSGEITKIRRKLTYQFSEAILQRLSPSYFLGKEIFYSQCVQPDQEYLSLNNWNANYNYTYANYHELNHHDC
Summary of the method: as §1

ELF4 = ELF4 (Homo sapiens, UniProt Q99607 1-663); conditions: protein: recombinant; tags: N-terminal GST; dsDNA, one strand shown
Chain of ELF4 (Q99607 whole entry): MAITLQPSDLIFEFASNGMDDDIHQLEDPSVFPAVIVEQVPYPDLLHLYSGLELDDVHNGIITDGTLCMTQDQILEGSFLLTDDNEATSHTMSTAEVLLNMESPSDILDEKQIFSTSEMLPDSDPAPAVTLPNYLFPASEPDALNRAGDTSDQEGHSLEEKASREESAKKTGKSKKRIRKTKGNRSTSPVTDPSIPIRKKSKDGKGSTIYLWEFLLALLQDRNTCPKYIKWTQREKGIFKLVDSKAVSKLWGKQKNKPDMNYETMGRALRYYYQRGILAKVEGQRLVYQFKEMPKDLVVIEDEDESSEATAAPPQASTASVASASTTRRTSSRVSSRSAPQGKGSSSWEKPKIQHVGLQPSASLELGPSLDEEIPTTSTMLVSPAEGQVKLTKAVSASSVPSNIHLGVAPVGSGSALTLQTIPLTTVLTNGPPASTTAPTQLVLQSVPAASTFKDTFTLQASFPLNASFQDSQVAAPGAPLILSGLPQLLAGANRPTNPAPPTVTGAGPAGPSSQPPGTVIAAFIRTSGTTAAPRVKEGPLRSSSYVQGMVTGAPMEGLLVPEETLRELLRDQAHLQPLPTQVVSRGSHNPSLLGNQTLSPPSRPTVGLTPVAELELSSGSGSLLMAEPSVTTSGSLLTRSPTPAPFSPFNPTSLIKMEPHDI
Summary of the method: as §1

ELK4 = biological target: T9, ELK4 (Homo sapiens, UniProt P28324-2 1-405); conditions: protein: recombinant; tags: N-terminal GST; dsDNA, one strand shown
T9 sequence: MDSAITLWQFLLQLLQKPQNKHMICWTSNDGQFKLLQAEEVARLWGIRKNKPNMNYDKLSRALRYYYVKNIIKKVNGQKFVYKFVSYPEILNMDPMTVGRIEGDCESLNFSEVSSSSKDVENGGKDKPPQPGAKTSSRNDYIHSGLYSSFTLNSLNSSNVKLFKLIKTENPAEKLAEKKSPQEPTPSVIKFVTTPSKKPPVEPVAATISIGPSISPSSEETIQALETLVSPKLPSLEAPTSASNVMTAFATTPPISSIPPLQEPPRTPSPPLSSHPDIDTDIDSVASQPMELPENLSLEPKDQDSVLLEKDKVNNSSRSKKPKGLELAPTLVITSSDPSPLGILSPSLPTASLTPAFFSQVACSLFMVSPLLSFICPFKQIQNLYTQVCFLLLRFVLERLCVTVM
Summary of the method: as §1

ETV2 = biological target: T10, ETV2 (Homo sapiens, UniProt O00321 1-342); conditions: protein: recombinant; tags: N-terminal GST; dsDNA, one strand shown
T10 sequence: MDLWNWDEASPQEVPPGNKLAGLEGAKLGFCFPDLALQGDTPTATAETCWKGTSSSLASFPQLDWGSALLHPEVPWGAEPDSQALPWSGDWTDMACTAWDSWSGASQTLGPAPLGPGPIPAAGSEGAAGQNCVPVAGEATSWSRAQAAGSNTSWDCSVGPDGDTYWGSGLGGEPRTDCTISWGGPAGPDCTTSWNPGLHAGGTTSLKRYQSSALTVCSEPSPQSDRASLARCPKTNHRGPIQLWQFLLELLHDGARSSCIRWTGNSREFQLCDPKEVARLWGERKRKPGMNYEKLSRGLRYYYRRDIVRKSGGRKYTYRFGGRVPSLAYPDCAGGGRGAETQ
Summary of the method: as §1

ELF3 = biological target: T11, ELF3 (Homo sapiens, UniProt P78545 1-371); conditions: protein: recombinant; tags: N-terminal GST; dsDNA, one strand shown
T11 sequence: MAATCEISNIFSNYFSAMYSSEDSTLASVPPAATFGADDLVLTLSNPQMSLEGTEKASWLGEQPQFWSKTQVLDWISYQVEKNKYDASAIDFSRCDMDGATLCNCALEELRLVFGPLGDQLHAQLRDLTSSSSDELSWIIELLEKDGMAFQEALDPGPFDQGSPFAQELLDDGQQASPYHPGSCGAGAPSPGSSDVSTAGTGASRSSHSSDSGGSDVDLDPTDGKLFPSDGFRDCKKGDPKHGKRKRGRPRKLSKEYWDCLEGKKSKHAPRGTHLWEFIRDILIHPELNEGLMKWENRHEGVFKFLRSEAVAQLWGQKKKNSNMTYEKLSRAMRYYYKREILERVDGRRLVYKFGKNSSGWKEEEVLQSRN
Summary of the method: as §1

CRX = CRX (Homo sapiens, UniProt O43186 1-299); conditions: protein: recombinant; tags: N-terminal GST; dsDNA, one strand shown
Chain of CRX (O43186 whole entry): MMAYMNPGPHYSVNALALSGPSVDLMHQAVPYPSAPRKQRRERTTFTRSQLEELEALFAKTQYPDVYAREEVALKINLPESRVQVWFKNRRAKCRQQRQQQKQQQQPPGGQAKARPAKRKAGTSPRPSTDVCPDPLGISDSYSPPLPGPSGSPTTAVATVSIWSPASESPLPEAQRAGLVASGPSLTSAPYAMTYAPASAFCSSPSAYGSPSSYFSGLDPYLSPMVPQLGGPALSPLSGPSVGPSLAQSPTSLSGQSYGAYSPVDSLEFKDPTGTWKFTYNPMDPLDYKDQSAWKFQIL
Summary of the method: as §1

ETV1 = ETV1 (Homo sapiens, UniProt P50549 1-477); conditions: protein: recombinant; tags: N-terminal GST; dsDNA, one strand shown
Chain of ETV1 (P50549 whole entry): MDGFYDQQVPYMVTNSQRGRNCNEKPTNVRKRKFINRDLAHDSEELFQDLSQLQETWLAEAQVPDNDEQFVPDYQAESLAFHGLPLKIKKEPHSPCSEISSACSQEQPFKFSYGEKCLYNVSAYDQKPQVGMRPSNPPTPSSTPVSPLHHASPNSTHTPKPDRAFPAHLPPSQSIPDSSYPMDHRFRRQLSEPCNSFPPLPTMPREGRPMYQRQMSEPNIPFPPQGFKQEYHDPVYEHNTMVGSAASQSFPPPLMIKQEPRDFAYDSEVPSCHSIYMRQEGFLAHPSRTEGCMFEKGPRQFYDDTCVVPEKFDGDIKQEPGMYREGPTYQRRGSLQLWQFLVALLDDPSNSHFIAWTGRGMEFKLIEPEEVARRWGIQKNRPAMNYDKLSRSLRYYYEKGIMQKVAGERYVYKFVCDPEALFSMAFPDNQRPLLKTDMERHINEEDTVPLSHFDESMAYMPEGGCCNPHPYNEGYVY
Summary of the method: as §1

AATGAC
binding signal (FLI1): 1.36 fold enrichment (6-mer frequency, TF over GST control)
binding signal (ELK1): 1.52 fold enrichment (6-mer frequency, TF over GST control)
binding signal (GABPA): 1.43 fold enrichment (6-mer frequency, TF over GST control)
binding signal (ERG): 1.42 fold enrichment (6-mer frequency, TF over GST control)
binding signal (ELF1): 1.36 fold enrichment (6-mer frequency, TF over GST control)
binding signal (EHF): 1.35 fold enrichment (6-mer frequency, TF over GST control)
binding signal (SPI1): 1.36 fold enrichment (6-mer frequency, TF over GST control)
binding signal (SPIB): 1.39 fold enrichment (6-mer frequency, TF over GST control)
binding signal (ELK3): 1.44 fold enrichment (6-mer frequency, TF over GST control)
binding signal (FEV): 1.47 fold enrichment (6-mer frequency, TF over GST control)
binding signal (ETV5): 1.35 fold enrichment (6-mer frequency, TF over GST control)
binding signal (HSF1): 1.22 fold enrichment (6-mer frequency, TF over GST control)
binding signal (SPIC): 1.36 fold enrichment (6-mer frequency, TF over GST control)
binding signal (ELF4): 1.37 fold enrichment (6-mer frequency, TF over GST control)
binding signal (ELK4): 1.35 fold enrichment (6-mer frequency, TF over GST control)
binding signal (ETV2): 1.4 fold enrichment (6-mer frequency, TF over GST control)
binding signal (ELF3): 1.49 fold enrichment (6-mer frequency, TF over GST control)
binding signal (CRX): 1.16 fold enrichment (6-mer frequency, TF over GST control)
binding signal (ETV1): 1.4 fold enrichment (6-mer frequency, TF over GST control)

From article PMC7862700, “An all-to-all approach to the identification of sequence-specific readers for epigenetic DNA modifications on cytosine”
